Experimental data reported in PubChem BioAssay (Tox21).
Records with an inconclusive call do not appear. The source made the active and inactive calls. Unless noted, calls follow the shape of the full dose curve.

Columns and labels:
[1] = Nuclear factor erythroid 2-related factor 2/antioxidant responsive element (Nrf2/ARE) small molecule agonists: qHTS cell viability counter screen in human keratinocytes (AID 1919968; active = well fitted curve in the direction sought with a large enough effect in the repeat runs; an effect the other way counts as inactive or inconclusive; also: nearly all actives have a fitted effect of over 55% in size)
Outline: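 HaCaT ARE reporter line, 1,500 cells/well; 5 h settle, 37 C/5% CO2; cpd in DMSO pinned; 23 h exposure; CellTiter-Fluor, 1 h; fluorescence.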

[2] = Nuclear factor erythroid 2-related factor 2/antioxidant responsive element (Nrf2/ARE) small molecule agonists: luciferase reporter gene qHTS assay in human keratinocytes (AID 1919969); also: nearly all actives have a fitted effect of over 35% in size
[3] = molecular target: Gonadotropin-releasing hormone receptor (Homo sapiens) (UniProt P30968); test: Human gonadotropin-releasing hormone receptor (GnRHR) small molecule agonists, calcium flux assay in GnRHR-HEK293 cells (AID 1920063); also: nearly all actives have a fitted effect of over 35% in size
Outline: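 GnRHR-HEK293, 1500 cells/well, 18 h 37 C/5% CO2; Ca dye 1 h 37 C; cpd pinned (DMSO), agonist mode; kinetic FL 480/540, 3 min, 1 s reads; 15 conc, n=3.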

[4] = molecular target: KiSS-1 receptor (Homo sapiens) (UniProt Q969F8); test: Human kisspeptin (KISS1R) small molecule agonists, calcium flux assay in KISS1R-HEK293 cells (AID 1920064; active = well fitted curve in the direction sought with a large enough effect in the repeat runs; an effect the other way counts as inactive or inconclusive)
Outline: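 Stable human KISS1R HEK293 line; 18 h plating, 37 C/5% CO2; calcium dye 1 h 37 C; compound pin transfer; kinetic fluorescence Ex/Em 480/540, 3 min.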

[5] = G protein-coupled receptor (GPCR) small molecule agonists, calcium flux assay: HEK293 wild type cell line counter screen (AID 1920065)
Outline: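 Kinetic fluorescence at Ex/Em 480/540, recorded every second over 3 min, served as the read-out after compound addition. Each compound was tested at 15 concentrations in triplicate on cells pre-loaded with calcium dye for 1 h.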

[6] = p53 small molecule agonists, cell-based qHTS assay with human liver microsomes (AID 1963577);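 also: p53 response element beta-lactamase reporter cells with liver microsomes plus NADPH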
Outline: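 16 h, 37 C exposure of p53RE-bla cells to compounds with human liver microsomes and NADPH (0.5 mg/mL final each); detection via LiveBLAzer mixture, 2 h dark at room temperature.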

[7] = p53 small molecule agonists, cell-based qHTS assay with rat liver microsomes (AID 1963578)
Outline: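 With rat liver microsomes and NADPH present (0.5 mg/mL final each), p53RE-bla cells are treated with compound for 16 h at 37 C. LiveBLAzer detection mixture is then applied for 2 h at room temperature in the dark.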

[8] = p53 small molecule agonists, cell-based qHTS assay with human liver microsomes: qHTS cell viability counter screen (AID 1963579); also: nearly all actives have a fitted effect of over 45% in size
Outline: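 In this multiplexed counter screen, the reporter plates were subsequently treated with CellTiter-Glo so that cell viability, reflected by luminescence, could be recorded for p53RE-bla cells dosed 16 h with compounds under microsomal activation (HLM and NADPH).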

[9] = p53 small molecule agonists, cell-based qHTS assay with rat liver microsomes: qHTS cell viability counter screen (AID 1963580); also: nearly all actives have a fitted effect of over 45% in size
Outline: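 Intracellular ATP, by CellTiter-Glo luminescence, defines viability. HCT-116 p53RE-bla cells, 4,000 per well, were compound-treated in the presence of rat liver microsomes and NADPH for 16 h at 37 C.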

[10] = p53 small molecule agonists, cell-based qHTS assay: qHTS cell viability counter screen (AID 1963581); also: nearly all actives have a fitted effect of over 45% in size
Outline: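 HCT-116 p53RE-bla cells, 4,000/well, plated 5 h before compound pin transfer; 16 h at 37 C; bla substrate 2 h RT; then CellTiter-Glo, 30 min RT, luminescence.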

[11] = p53 small molecule agonists, cell-based qHTS assay (AID 1963582; active = well fitted activation curve with a large enough effect in the signal ratio in the repeat runs, not every such curve was filed as active; the % refers to the signal ratio)
Outline: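 Reporter line: p53RE-bla. Pre-incubation 5 h, 37 C, 5% CO2; compound (DMSO, pin tool) 16 h, 37 C; B/G FRET substrate 2 h RT; fluorescence intensity read.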

[12] = molecular target: 5-hydroxytryptamine receptor 2A (Homo sapiens) (UniProt P28223); test: 5-hydroxytryptamine receptor 2A (HTR2A) small molecule antagonists, cell-based qHTS assay (AID 1963586); also: nearly all actives have a fitted effect of over 45% in size
Outline: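 Antagonist-mode intracellular calcium assay: DOI (4 nM) added after 5 min compound pre-incubation at room temperature to dye-loaded HTR2A-CHO cells. Fluorescence followed for 3 min, sampled every second.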

[13] = molecular target: 5-hydroxytryptamine receptor 2A (Homo sapiens) (UniProt P28223); test: 5-hydroxytryptamine receptor 2A (HTR2A) small molecule agonists, cell-based qHTS assay (AID 1963587); also: nearly all actives have a fitted effect of over 30% in size
Outline: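 Kinetic calcium-flux fluorescence (2 min, 1 sec intervals) after compound addition in agonist mode. HTR2A-CHO cells were cultured 18 h, then dye-loaded 1 h at 37 C.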

[14] = molecular target: Muscarinic acetylcholine receptor M1 (Homo sapiens) (UniProt P11229); test: Cholinergic receptor muscarinic 1 (CHRM1) small molecule antagonists, cell-based qHTS assay (AID 1963588); also: nearly all actives have a fitted effect of over 40% in size
Outline: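 CHRM1-CHO calcium-flux assay, antagonist mode. Cells were seeded 18 h, dye-loaded 1 h at 37 C and given compound for 5 min at RT, then acetylcholine was added at 50nM. FDSS fluorescence was read 3 min; 15 concentrations, three runs.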

[15] = molecular target: Muscarinic acetylcholine receptor M1 (Homo sapiens) (UniProt P11229); test: Cholinergic receptor muscarinic 1 (CHRM1) small molecule agonists, cell-based qHTS assay (AID 1963589); also: nearly all actives have a fitted effect of over 35% in size
Outline: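 Human M1 in stable CHO line; 18 h plating, 1 h dye load 37 C; cpd added (agonist mode); Ca2+ fluorescence kinetic read, 1 s intervals; 15 conc, 3 runs.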

[16] = cAMP Responsive Elements (CRE) small molecule agonists, cell-based qHTS assay (AID 1963590)
Outline: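 HEK 293T CRE-bla, 2,000 cells/well, 18 h preincubation 37 C/5% CO2; cpds (DMSO) pinned, 3 h; LiveBLAzer B/G FRET substrate, 2 h RT.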

[17] = cAMP Responsive Elements (CRE) small molecule antagonists, cell-based qHTS assay (AID 1963591; active = well fitted inhibition curve with a large enough effect in the signal ratio in the repeat runs, not every such curve was filed as active; the % refers to the signal ratio)
Outline: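 Beta-lactamase reporter read by FRET substrate (LiveBLAzer B/G) after 2 h at room temperature. CRE-bla HEK293T cells had received compound plus 0.25 uM (final) NKH477 for 3 h at 37 °C.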

[18] = molecular target: Beta-2 adrenergic receptor (Homo sapiens) (UniProt P07550); test: Adrenergic beta2 receptor (ADRB2) small molecule antagonists, cell-based qHTS assay (AID 1963592); also: series mostly up to about 92 µM; nearly all actives have a fitted effect of over 50% in size
Outline: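 Cells (CHO, stable ADRB2 overexpression) incubated 18-20hr at 37C; compounds added from DMSO; agonist mix (1nM isoproterenol, 100uM IBMX, 25uM Ro-20-1724) added; 0.5hr RT; d2-cAMP and anti-cAMP-cryptate added; 1hr RT; 665/615 nm read.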

[19] = molecular target: Beta-2 adrenergic receptor (Homo sapiens) (UniProt P07550); test: Adrenergic beta2 receptor (ADRB2) small molecule agonists, cell-based qHTS assay (AID 1963593);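 also: CHO cells stably overexpressing human ADRB2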
Outline: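 CHO cells stably over-expressing ADRB2 were plated overnight at 37C, then dosed with compounds plus a stimulation mix containing 100uM IBMX and 25uM Ro-20-1724 for 0.5hr at room temperature. cAMP was measured by HTRF competition, 1hr.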

[20] = molecular target: D(2) dopamine receptor (Homo sapiens) (UniProt P14416); test: Dopamine D2 receptor (DRD2) small molecule agonists, cell-based qHTS assay (AID 1963594); also: nearly all actives have a fitted effect of over 35% in size
Outline: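 cAMP accumulation in DRD2-HEK293 cells measured by HTRF after 1 h detection; compounds added 10 min before NKH477 (200nM […]) forskolin-analogue stimulation, 30 min at room temperature, with Ro20-1724 present at 0.1 mM final.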
% is scaled to controls: 0 for no effect and ±100 for the full control effect.

Sequence of Muscarinic acetylcholine receptor M1 (Homo sapiens) (P11229 whole entry, looked up): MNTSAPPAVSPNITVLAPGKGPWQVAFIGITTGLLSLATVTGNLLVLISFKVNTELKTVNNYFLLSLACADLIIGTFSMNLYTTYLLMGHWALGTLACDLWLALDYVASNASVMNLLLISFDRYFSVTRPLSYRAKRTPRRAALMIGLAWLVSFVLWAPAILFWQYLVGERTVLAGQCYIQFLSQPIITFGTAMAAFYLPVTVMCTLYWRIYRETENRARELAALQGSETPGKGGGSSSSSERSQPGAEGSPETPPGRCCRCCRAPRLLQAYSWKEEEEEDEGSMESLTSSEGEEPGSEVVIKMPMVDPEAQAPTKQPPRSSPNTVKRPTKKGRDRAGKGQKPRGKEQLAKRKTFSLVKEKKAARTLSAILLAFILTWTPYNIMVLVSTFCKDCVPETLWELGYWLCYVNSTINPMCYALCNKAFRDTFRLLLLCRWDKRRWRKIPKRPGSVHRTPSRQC
Sequence of KiSS-1 receptor (Homo sapiens) (Q969F8 whole entry, looked up): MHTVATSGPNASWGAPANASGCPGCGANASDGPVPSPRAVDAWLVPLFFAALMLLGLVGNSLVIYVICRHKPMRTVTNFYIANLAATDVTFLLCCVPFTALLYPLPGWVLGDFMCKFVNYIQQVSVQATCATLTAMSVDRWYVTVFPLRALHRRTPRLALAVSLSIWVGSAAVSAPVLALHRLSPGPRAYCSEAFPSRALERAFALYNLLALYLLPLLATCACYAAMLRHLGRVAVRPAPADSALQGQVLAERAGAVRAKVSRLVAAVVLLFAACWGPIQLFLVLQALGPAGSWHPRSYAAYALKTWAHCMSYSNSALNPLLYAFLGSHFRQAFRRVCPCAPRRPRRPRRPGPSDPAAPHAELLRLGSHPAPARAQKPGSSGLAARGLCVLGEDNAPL
Sequence of Beta-2 adrenergic receptor (Homo sapiens) (P07550 whole entry, looked up): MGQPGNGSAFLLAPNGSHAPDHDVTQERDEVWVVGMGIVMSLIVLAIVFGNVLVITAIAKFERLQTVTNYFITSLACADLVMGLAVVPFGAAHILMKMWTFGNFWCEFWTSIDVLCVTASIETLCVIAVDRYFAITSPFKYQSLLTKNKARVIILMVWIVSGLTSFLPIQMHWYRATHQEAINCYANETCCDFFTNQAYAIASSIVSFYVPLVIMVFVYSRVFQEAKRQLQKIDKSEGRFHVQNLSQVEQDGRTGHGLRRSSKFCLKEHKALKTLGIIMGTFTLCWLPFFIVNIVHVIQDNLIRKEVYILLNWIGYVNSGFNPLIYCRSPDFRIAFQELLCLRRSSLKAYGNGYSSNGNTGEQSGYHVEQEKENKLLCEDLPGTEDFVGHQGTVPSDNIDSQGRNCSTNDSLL
Sequence of D(2) dopamine receptor (Homo sapiens) (P14416 whole entry, looked up): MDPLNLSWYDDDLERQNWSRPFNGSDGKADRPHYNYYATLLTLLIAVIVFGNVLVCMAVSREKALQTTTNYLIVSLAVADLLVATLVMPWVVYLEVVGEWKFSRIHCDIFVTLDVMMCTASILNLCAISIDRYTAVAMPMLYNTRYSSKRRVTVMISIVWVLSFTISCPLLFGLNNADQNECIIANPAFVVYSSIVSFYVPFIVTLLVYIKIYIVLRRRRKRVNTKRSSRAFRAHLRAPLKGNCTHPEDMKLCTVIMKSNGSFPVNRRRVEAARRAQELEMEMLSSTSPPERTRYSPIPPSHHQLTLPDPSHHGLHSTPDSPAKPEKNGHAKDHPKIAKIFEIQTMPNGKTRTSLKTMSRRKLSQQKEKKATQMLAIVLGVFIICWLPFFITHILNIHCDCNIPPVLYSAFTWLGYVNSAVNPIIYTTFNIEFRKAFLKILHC
Sequence of Gonadotropin-releasing hormone receptor (Homo sapiens) (P30968 whole entry, looked up): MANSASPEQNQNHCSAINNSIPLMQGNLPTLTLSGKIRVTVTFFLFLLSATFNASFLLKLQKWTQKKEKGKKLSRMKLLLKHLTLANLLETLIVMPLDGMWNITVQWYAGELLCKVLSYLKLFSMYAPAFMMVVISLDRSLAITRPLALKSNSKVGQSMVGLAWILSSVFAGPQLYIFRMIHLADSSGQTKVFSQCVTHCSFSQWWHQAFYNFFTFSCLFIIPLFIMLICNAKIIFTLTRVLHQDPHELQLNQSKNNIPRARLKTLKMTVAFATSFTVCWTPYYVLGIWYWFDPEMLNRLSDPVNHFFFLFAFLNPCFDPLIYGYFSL
Sequence of 5-hydroxytryptamine receptor 2A (Homo sapiens) (P28223 whole entry, looked up): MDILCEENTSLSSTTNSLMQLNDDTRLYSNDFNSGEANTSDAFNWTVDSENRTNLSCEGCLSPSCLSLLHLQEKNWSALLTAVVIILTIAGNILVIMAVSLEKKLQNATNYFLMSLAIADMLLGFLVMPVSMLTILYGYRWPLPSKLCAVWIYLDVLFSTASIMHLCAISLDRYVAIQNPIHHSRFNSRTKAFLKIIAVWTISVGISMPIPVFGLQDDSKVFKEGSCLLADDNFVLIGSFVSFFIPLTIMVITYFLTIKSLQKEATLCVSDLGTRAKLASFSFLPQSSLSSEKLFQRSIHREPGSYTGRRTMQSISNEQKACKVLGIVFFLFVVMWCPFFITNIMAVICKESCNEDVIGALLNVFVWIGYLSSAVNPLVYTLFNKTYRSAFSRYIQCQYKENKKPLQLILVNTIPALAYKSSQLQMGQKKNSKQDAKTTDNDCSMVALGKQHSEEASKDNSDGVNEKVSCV

CCCCCCCCOC(=O)CCCCCCCCC(=O)OCCCCCCCC
inactive: Potency [1] | Potency [2] | Potency [3] | Potency [4] | Potency [5] | Potency [6] | Potency [7] | Potency [8] | Potency [9] | Potency [10] | Potency [11] | Potency [12] | Potency [13] | Potency [14] | Potency [15] | Potency [16] | Potency [17] | Potency [18] | Potency [19] | Potency [20]

COC(/C=C(\C)CCC=C(C)C)OC
inactive: Potency [1] | Potency [2] | Potency [3] | Potency [4] | Potency [5] | Potency [6] | Potency [7] | Potency [8] | Potency [9] | Potency [10] | Potency [11] | Potency [12] | Potency [13] | Potency [14] | Potency [15] | Potency [16] | Potency [17] | Potency [18] | Potency [19] | Potency [20]

O=S(=O)(O)C(F)(F)F
inactive: Potency [1] | Potency [2] | Potency [3] | Potency [4] | Potency [5] | Potency [6] | Potency [7] | Potency [8] | Potency [9] | Potency [10] | Potency [11] | Potency [12] | Potency [13] | Potency [14] | Potency [15] | Potency [16] | Potency [17] | Potency [18] | Potency [19] | Potency [20]

Cc1ccccc1OCC(O)CO (stereo not given)
inactive: Potency [1] | Potency [2] | Potency [3] | Potency [4] | Potency [5] | Potency [6] | Potency [7] | Potency [8] | Potency [9] | Potency [10] | Potency [11] | Potency [12] | Potency [13] | Potency [14] | Potency [15] | Potency [16] | Potency [17] | Potency [18] | Potency [19] | Potency [20]

CCOC(=O)O[C@]1(C(=O)OCCl)CC[C@H]2[C@@H]3CCC4=CC(=O)C=C[C@]4(C)[C@H]3[C@@H](O)C[C@@]21C
inactive: Potency [1] | Potency [2] | Potency [3] | Potency [4] | Potency [5] | Potency [6] | Potency [7] | Potency [8] | Potency [9] | Potency [10] | Potency [11] | Potency [12] | Potency [13] | Potency [14] | Potency [15] | Potency [16] | Potency [17] | Potency [18] | Potency [19] | Potency [20]

C=C(C)C(=O)OCCOP(=O)(O)O
inactive: Potency [1] | Potency [2] | Potency [3] | Potency [4] | Potency [5] | Potency [6] | Potency [7] | Potency [8] | Potency [9] | Potency [10] | Potency [11] | Potency [12] | Potency [13] | Potency [14] | Potency [15] | Potency [16] | Potency [17] | Potency [18] | Potency [19] | Potency [20]

CCc1cnc(C(=O)O)c(C(=O)O)c1
inactive: Potency [1] | Potency [2] | Potency [3] | Potency [4] | Potency [5] | Potency [6] | Potency [7] | Potency [8] | Potency [9] | Potency [10] | Potency [11] | Potency [12] | Potency [13] | Potency [14] | Potency [15] | Potency [16] | Potency [17] | Potency [18] | Potency [19] | Potency [20]

COc1cccc(OC)c1C(=O)O
inactive: Potency [1] | Potency [2] | Potency [3] | Potency [4] | Potency [5] | Potency [6] | Potency [7] | Potency [8] | Potency [9] | Potency [10] | Potency [11] | Potency [12] | Potency [13] | Potency [14] | Potency [15] | Potency [16] | Potency [17] | Potency [18] | Potency [19] | Potency [20]

COC(=O)c1ccccc1C(=O)O
inactive: Potency [1] | Potency [2] | Potency [3] | Potency [4] | Potency [5] | Potency [6] | Potency [7] | Potency [8] | Potency [9] | Potency [10] | Potency [11] | Potency [12] | Potency [13] | Potency [14] | Potency [15] | Potency [16] | Potency [17] | Potency [18] | Potency [19] | Potency [20]

NC(=O)NS(=O)(=O)c1ccc(Cl)cc1
inactive: Potency [1] | Potency [2] | Potency [3] | Potency [4] | Potency [5] | Potency [6] | Potency [7] | Potency [8] | Potency [9] | Potency [10] | Potency [11] | Potency [12] | Potency [13] | Potency [14] | Potency [15] | Potency [16] | Potency [17] | Potency [18] | Potency [19] | Potency [20]

CC12CCC(C1)C(C)(C)C2O (stereo not given)
inactive: Potency [1] | Potency [2] | Potency [3] | Potency [4] | Potency [5] | Potency [6] | Potency [7] | Potency [8] | Potency [9] | Potency [10] | Potency [11] | Potency [12] | Potency [13] | Potency [14] | Potency [15] | Potency [16] | Potency [17] | Potency [18] | Potency [19] | Potency [20]

CC(C)=CCCC(C)O (stereo not given)
inactive: Potency [1] | Potency [2] | Potency [3] | Potency [4] | Potency [5] | Potency [6] | Potency [7] | Potency [8] | Potency [9] | Potency [10] | Potency [11] | Potency [12] | Potency [13] | Potency [14] | Potency [15] | Potency [16] | Potency [17] | Potency [18] | Potency [19] | Potency [20]

CC(C)(C)CC(C)(C)c1ccc(Nc2ccc(C(C)(C)CC(C)(C)C)cc2)cc1
inactive: activity change, negative = cytotoxicity [1] 0.0348% [at 8.39 µM] | activity, positive = activation [2] -1.24% [at 8.39 µM] | activity change [3] 0.129% [at 5.22 µM, active compounds read high] | activation [4] 0.255% [at 6.97 µM] | activation [5] -0.517% [at 5.23 µM] | activation [6] -1.73% [at 5.99 µM] | activation [7] -0.0551% [at 5.99 µM] | activity change, negative = cytotoxicity [8] -1.28% [at 5.99 µM] | activity change, negative = cytotoxicity [9] -9.33% [at 5.99 µM] | activity change, negative = cytotoxicity [10] 0.663% [at 5.99 µM] | activation [11] 4.39% [at 5.99 µM] | activity, negative = inhibition [12] -0.349% [at 5.62 µM] | activation [13] 5.4% [at 7.02 µM] | activity, negative = inhibition [14] -10.6% [at 5.58 µM] | activation [15] 0.016% [at 6.97 µM] | activation [16] -1.83% [at 8.39 µM] | activity change, negative = inhibition [17] -1.43% [at 8.39 µM] | activity change, negative = inhibition [18] -0.838% [at 8.39 µM] | activation [19] 6.6% [at 8.39 µM] | activation [20] 1.28% [at 8.39 µM]
